Nrf2 block = inhibitors of Nrf2 signaling. 360,000 tested, 2.1% active. Potency, µM (titrated, usually from 46 µM), usual class: inhibitors. A549 ARE-Fluc reporter, luciferase luminescence, 18-24 h; further: nearly all actives have a fitted effect of over 60% in size
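Nrf2 activity is the BugLite luminescence, read 15 min after reagent at room temperature, following CellTiter-Fluor cytotoxicity readout (30 min, 37C). Compound titrations were applied for 18-24 h to 5000 A549 ARE_Fluc cells/well in 5% FBS OPTI-MEM.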
Nrf2 ARE act = Nrf2 pathway activation | AREc32 ARE-luciferase reporter (MCF7-derived line), luminescence, 24 h | 410,000 tested, 0.31% active | Potency, µM (titrated, usually from 46.1 µM), usual class: activators | AID 624171; further: nearly all actives have a fitted effect of over 65% in size
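Quantitative high-throughput format: AREc32 reporter cells, 1000 per well, received compound by pin transfer and were incubated 24 hr at 37 deg C, 5% CO2, before Steady-Glo luminescence detection.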
TGFb SMAD3 inh = TGF-b pathway inhibition; HepG2 CAGA-GFP TGF-b/SMAD3 reporter, GFP fluorescence, 18 h; TGF-beta stimulated, 500 pg/mL final; Potency, µM (titrated, usually from 46.1 µM), usual class: inhibitors; 410,000 tested, 1.2% active; AID 588855; further: nearly all actives have a fitted effect of over 65% in size
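HEPG2 CAGA-GFP cells (1000/well, DMEM with 1% FBS) were pre-incubated 2 h at 37 degrees C, given compound by pin tool, then stimulated with TGF-beta at 500 pg/mL final for 18 h before per-cell GFP fluorescence imaging.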
HepG2 viability = counter-screen for TGF-b inhibitors: cytotoxicity in HepG2 cells. Potency, µM (highest dose often 46.1 µM), most hits filed as cytotoxic. 410,000 tested, 0.76% active. HepG2 CAGA-GFP viability, ATP luminescence, 18 h
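HepG2 CAGA-GFP cells (1000/well, DMEM with 1% FBS) received compound, then TGF-beta at 500 pg/mL final, and were incubated 18 hours at 37 degrees C. Viability was read by CellTiter-Glo luminescence. Media-only wells were set as complete cell-killing and DMSO as no toxicity.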
A549 tox = kills or reduces viability of A549 cells in Nrf2 counter-screen | A549 ARE-Fluc cells, CellTiter-Fluor viability, 18-24 h | Potency, µM (top dose mostly 46 µM), hits mostly inhibitors | 390,000 tested, 0.16% active | AID 504648
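Cytotoxicity counterscreen: CellTiter-Fluor fluorescence was measured in A549 ARE_Fluc cells after 18-24 h of compound exposure in a concentration series. The subsequent BugLite luminescent read reports ARE-luciferase activity.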
Large screens that a line does not name were inactive. The list is not random: actives were taken first. Their share in the collection is about 3.6%. The call rests on the fitted dose curve; in most records, active means well fitted curve in the direction sought with a large enough effect; inconclusive means small, poorly fitted or top-dose-only effect, or another doubt; inactive means no such curve, though single readings can be large; an effect the other way counts as inactive or inconclusive.

O=C(Nc1nc2c(s1)CCCC2)c1ccc(Br)o1	Nrf2 block inconclusive, Nrf2 ARE act 12.6µM
O=C1CC(N2C(=O)/C(=C/C=C/c3ccccc3)SC2=S)C(=O)N1c1ccccc1 (configuration not stated)	A549 tox inconclusive
CN(CC(=O)Nc1ccc(Cl)c(C(F)(F)F)c1)C(=O)c1ccc(OCC2CCCO2)cc1 (configuration not stated)	Nrf2 block 16µM, TGFb SMAD3 inh inconclusive, A549 tox inconclusive
COc1ccc(OCCN2CCC(C(=O)NC(c3ccc(Cl)cc3)c3cccnc3)CC2)cc1 (configuration not stated)	none (no result: Nrf2 block, A549 tox)
COc1cccc(OCc2cc(C(=O)N3CCC(c4ccncc4)CC3)no2)c1	Nrf2 block 5.2µM
Cc1ccc(C(C[N+](=O)[O-])c2c(-c3ccccc3O)[nH][nH]c2=O)cc1 (configuration not stated)	TGFb SMAD3 inh inconclusive, HepG2 viability 7.9µM
Cc1ccc(-c2nnc(Nc3cccc(O)c3)c3ccccc23)cc1S(=O)(=O)N1CCN(C)CC1	none
CC(C)(C)OC(=O)NCCCC[C@H](NC(=O)c1[nH]cnc1C(=O)Nc1ccccc1)C(=O)OC(C)(C)C	Nrf2 block inconclusive, TGFb SMAD3 inh inconclusive
CCOC(=O)/C(C#N)=C/NC(=O)NC(C)(C)C	none
Cc1cc2oc(=O)cc(-c3ccccc3)c2c(C)c1-c1ccc(O)cc1	Nrf2 block 16.4µM, TGFb SMAD3 inh inconclusive
O=C(Nc1ccc(Cc2ccncc2)cc1)C1CCC(N2C(=O)C3C4C=CC(C5CC45)C3C2=O)CC1 (configuration not stated)	Nrf2 block 18µM, TGFb SMAD3 inh inconclusive, A549 tox inconclusive
CN(CC(=O)Nc1ccc(Cl)c(C(F)(F)F)c1)C(=O)C1CCC1	none
Cc1nc(-c2ccc(S(=O)(=O)N3CCN(C4c5ccccc5-c5ccccc54)CC3)s2)cs1	none
O=C(CSc1c2c(nc3ccc(Cl)cc13)CCCC2)N1CCN(C(=O)c2ccco2)CC1	Nrf2 block inconclusive, Nrf2 ARE act inconclusive, TGFb SMAD3 inh inconclusive
CC(=O)N1c2ccc(S(=O)(=O)N3CCC(C(=O)Nc4cccc(F)c4)CC3)cc2CC1C (configuration not stated)	Nrf2 block 16µM
COc1ccccc1N1CCN(C(=O)CSc2n[nH]c(-c3ccccc3Cl)n2)CC1	none (no result: Nrf2 block)
C=CCOC(=O)C1=C(C)NC(SCC(=O)Nc2ccc(C)c(Cl)c2)=C(C#N)C1c1ccco1 (configuration not stated)	Nrf2 block 6.51µM
O=C(NN=C1CCCC1)c1ccc(Cl)cc1	none
COc1ccc(/C=N/NC(=O)c2ccn[nH]2)cc1COc1ccc(Cl)cc1Cl	TGFb SMAD3 inh 14µM, A549 tox inconclusive
CN(C)C(=O)c1ccc2c(c1[N+](=O)[O-])C(=O)c1ccccc1C2=O	TGFb SMAD3 inh 10µM, A549 tox inconclusive
O=C(COC(=O)CC1CC2CCC1C2)Nc1c(F)cccc1F (configuration not stated)	none
CCOc1cc(/C=N/Nc2nnc(C)n2N)ccc1O	TGFb SMAD3 inh 11.2µM, HepG2 viability 11.2µM
O=C(CSCc1ccc([N+](=O)[O-])cc1)NC1CC1	none
COc1ccccc1-c1cc(C(F)(F)F)nc(S(=O)(=O)CCCC(=O)Nc2cc(OC)c(OC)c(OC)c2)n1	none
FC(F)(F)c1cccc(NC(=S)N(CCCN2CCCC2)Cc2cccn2Cc2ccc(Cl)cc2)c1	TGFb SMAD3 inh inconclusive, HepG2 viability 12.6µM
COc1cccc(CN2C(=O)C(C)N(C(=O)c3c(F)cccc3F)c3ccccc32)c1 (configuration not stated)	Nrf2 block 21µM, TGFb SMAD3 inh inconclusive
Cc1cc2c(cc1C)N(C(=O)CCl)CCN2C(=O)CCl	Nrf2 block inconclusive, Nrf2 ARE act 11µM, TGFb SMAD3 inh inconclusive
Cc1cccc(-c2nnc3sc(-c4ccccc4C)nn23)c1	HepG2 viability 13µM (no result: Nrf2 block)
Cn1nc(C(F)(F)F)c2cc(C(=O)Nc3ccc(C(F)(F)F)cc3)sc21	Nrf2 block 23.1µM, A549 tox inconclusive
O=C(CCS(=O)(=O)c1nc(-c2cccs2)cc(C(F)(F)F)n1)Nc1ccc(Br)cc1	TGFb SMAD3 inh 5.6µM, HepG2 viability 10µM
Nc1nc(N)c2cc(S(=O)(=O)c3cccc(C(F)(F)F)c3)ccc2n1	HepG2 viability 1.3µM (no result: Nrf2 block, A549 tox)
COc1ccc(OC)c(C(=O)COC(=O)c2ccccc2O)c1	Nrf2 ARE act 12.6µM

Screening results as filed in PubChem BioAssay.
